From PubChem BioAssay AID652104 (National Center for Advancing Translational Sciences (NCATS), 2013)
The whole screen tested about 410,000 compounds, of which about 7,200 (1.8%) were called active. Inconclusive results (about 7%) are left out. The sample holds actives, similar compounds and a random draw of the others, so the mix is not that of the screen. Unmarked numbers belong to inactive results. The call rests on the fitted dose curve; in most records, active means well fitted activation curve with a large enough effect; inconclusive means small, poorly fitted or top-dose-only effect, or another doubt; inactive means no such curve, though single readings can be large or run the other way.

Experiment: qHTS of TDP-43 Inhibitors; further: nearly all actives have a fitted effect of over 50% in size; on growth rescue (activation): % of control where 0% means no effect
Details: TDP-43 expressing yeast growth rescue, BacTiter-Glo, 24 h; series mostly up to 46.1 µM; growth rescue (activation): at the top concentration
Procedure, shortened: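 Galactose-induced TDP-43 yeast, OD600=0.02, compound pinned; 24 hr, 30 deg C; BacTiter-Glo luminescence for growth. Inhibitors of TDP-43 toxicity read as activators.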
Potency means the concentration at half of the fitted maximal effect.

First: Cc1ccc(C2CCN(C(=O)c3cnn(-c4ccccc4Cl)c3C3CCN(C(=O)OC(C)(C)C)CC3)C2)cc1 (stereo not given)
Second: COc1ccccc1N1CCN(c2ccc(=O)n(CC(=O)NCc3ccc(OC(C)C)cc3)n2)CC1
The “growth rescue (activation)” value of the first is higher: 14.4% for the first, -15.5% for the second.

Going from O=C(CN1C(=O)COc2ccc(S(=O)(=O)N3CCCCCC3)cc21)N1CCN(c2cccc(C(F)(F)F)c2)CC1 to COc1cccc(N2CCN(S(=O)(=O)c3ccc4c(c3)CCCN4C(C)=O)CC2)c1, the “growth rescue (activation)” value rises from -15.3% to 14.5%.

Going from O=C(N/N=C\c1ccc(-c2ccc(Cl)c(Cl)c2)o1)C(=O)N1CCCC1 to O=C(Cn1cc(SCc2cccc(Cl)c2)c2ccccc21)N1CCCCC1, the “growth rescue (activation)” value rises from 14.6% to 21.1%.

Going from Cc1ccc(/C=N/NC(=O)Cn2ccc(C(F)(F)F)n2)o1 to Cc1cc2nc(C(F)(F)F)cc(-c3cccs3)n2n1, the “growth rescue (activation)” value rises from -13.1% to 7.65%.

Compared with Cc1ccc(NC(=O)c2cn3c4c(ccc(Cl)c4c2=O)OC(C)C3)cc1C (stereo not given), COc1ccc(NC(=O)c2ccco2)cc1NC(=O)COc1ccc(C)c(C)c1 is higher in “growth rescue (activation)” value: 8.62% for the first, 19.3% for the second.

Going from Cc1cccc(Nc2cc(C)nc(-n3nc(C)cc3C)n2)c1 to COCCNC(=O)c1ccc2c(c1)N=C(C)c1cc(C)ccc1S2, the “growth rescue (activation)” value falls from 20.6% to 4.19%.

Compared with COc1ccc2c(Sc3ccc(C)cc3)c(C(=O)NC(C)c3ccccc3)[nH]c2c1 (stereo not given), CCOc1ccccc1NC(=O)c1ccc2c(c1)CCN2S(=O)(=O)c1ccc(C)cc1 is lower in “growth rescue (activation)” value: 4.22% for the first, -0.207% for the second.

Compared with Cc1nnc(SCC(=O)Nc2cccc(N)c2)n1-c1ccccc1, O=C(CSc1ccccc1)Nc1cccc(S(=O)(=O)N2CCOCC2)c1 is higher in “growth rescue (activation)” value: 7.19% for the first, 10.9% for the second.

First: Cc1ccc2nc(/C(C#N)=C/c3ccc(-c4ccc(C(=O)OC(C)C)cc4)o3)[nH]c2c1
Second: Cc1ccc(S(=O)(=O)N2CCc3cc(C(=O)Nc4ccc(Cl)cc4C)ccc32)cc1
The “growth rescue (activation)” value of the first is higher: 29.7% for the first, 12.7% for the second.

Going from COc1ccccc1NC(=O)c1cc(S(=O)(=O)NCCc2ccccc2)ccc1F to CCC(=O)N1CCc2cc(S(=O)(=O)NC(Cc3ccccc3)C(=O)NCc3ccccc3)ccc21 (stereo not given), the “growth rescue (activation)” value falls from 26% to 16.9%.

Going from COc1cccc(N2CCN(C3CC(=O)N(c4ccc(Cl)cc4)C3=O)CC2)c1 (stereo not given) to COc1cccc(N2C(=O)CC(N3CCN(S(=O)(=O)c4ccccc4)CC3)C2=O)c1 (stereo not given), the “growth rescue (activation)” value falls from 9.45% to 7.1%.

Compared with CCOc1ccccc1C(=O)Nc1ccc2c(c1)N(C)C(=O)c1ccccc1S2, Cc1nn2c(=O)cc(COC(=O)c3cccc(NC(=O)COc4ccccc4Cl)c3)nc2s1 is higher in “growth rescue (activation)” value: 10.1% for the first, 13.4% for the second.

Going from CCc1noc(C)c1C(=O)OCC(=O)c1ccc(NC(=O)CC(C)C)cc1 to CCc1noc(C)c1C(=O)N1CCCSC1=Nc1ccccc1OC, the “growth rescue (activation)” value rises from -3.44% to 13.6%.

First: O=C(/C=C/c1cn(CC(O)CN2CCc3ccccc32)c2ccccc12)c1ccc(Br)cc1 (stereo not given)
Second: Cc1ccc(C(=O)N2CCc3cc(CNC(=O)c4ccc(Br)cc4)ccc32)cc1
The “growth rescue (activation)” value of the first is lower: -30.3% for the first, -9.12% for the second.

Compared with Cc1ccccc1OCc1ccc(-c2nc(C#N)c(N3CCCCC3)o2)o1, COc1ccc(OCc2ccc(-c3nc(C#N)c(N4CCN(c5ccccc5)CC4)o3)o2)cc1 is higher in “growth rescue (activation)” value: 0.64% for the first, 6.14% for the second.

Going from Cc1nn(C)c2c1c(C(F)(F)F)cc(=O)n2C(C)C(=O)NCc1ccc(Cl)cc1 (stereo not given) to Cc1ccccc1CNC(=O)CCCn1nc(C)c2sc3ccccc3c2c1=O, the “growth rescue (activation)” value rises from 2.64% to 2.7%.

Compared with CC(C)(C)Nc1c(-c2cccs2)nc2ccccn12, O=C(Nc1ccc(OC(F)(F)F)cc1)c1cc2c(=O)n3ccccc3nc2s1 is higher in “growth rescue (activation)” value: -18.1% for the first, 7.86% for the second.

Compared with CCc1nnc(SCc2c(F)cccc2Cl)c2cc3sccc3n12, C=CCSc1nnc(Cn2c(=O)sc3ccccc32)n1C is higher in “growth rescue (activation)” value: -0.933% for the first, 9.94% for the second.

Going from CCSc1ncc(Cl)c(C(=O)Nc2c(C(=O)c3ccccc3)oc3ccccc23)n1 to Cc1ccc2c(=O)c(C(=O)c3cccc(Cl)c3)cn(CC(=O)NCc3ccccc3)c2n1, the “growth rescue (activation)” value falls from 2.95% to -1.08%.

First: C[C@H]1NS(=O)(=O)c2cc(Cl)ccc2O[C@@H]1c1ccccc1
Second: COC[C@@H]1NS(=O)(=O)c2ccc(Br)cc2O[C@H]1c1ccccc1
The “growth rescue (activation)” value of the first is lower: 0.684% for the first, 7.89% for the second.

First: Cc1ccc2nc(-c3ccc(O)cc3)c(Nc3ccc4c(c3)OCO4)n2c1
Second: CC(=O)c1c(C)n(S(=O)(=O)c2ccc(Cl)cc2)c2ccc(NS(=O)(=O)c3ccc(Cl)cc3)cc12
The “growth rescue (activation)” value of the first is lower: 21.7% for the first, 26.6% for the second.

First: COc1ccc(C)cc1S(=O)(=O)Nc1cccc(Cl)c1Cl
Second: COc1cc(OC)c(NC(=O)N2CC3CCCN3c3ccccc32)cc1Cl (stereo not given)
The “growth rescue (activation)” value of the first is lower: 13% for the first, 18.7% for the second.

Compared with COc1cc(Br)c(-c2sc(Nc3ccccc3)n[n+]2-c2ccccc2)cc1OC, COc1cc(Nc2nc(-c3ccc(OC)c(OC)c3)nc3ccccc23)cc(OC)c1 is higher in “growth rescue (activation)” value: 6.16% for the first, 18.5% for the second.

First: CCc1ccc(NC(=O)c2cc3c(=O)n(Cc4cccnc4)ccc3nc2C)cc1
Second: CCCCc1ccc(NC(=O)NCc2cccnc2)cc1
The “growth rescue (activation)” value of the first is higher: 6.57% for the first, 6.28% for the second.

First: CCc1cc2c(NC(Cc3ccccc3)C(=O)O)ncnc2s1 (stereo not given)
Second: CCc1cc2c(SCC(=O)Nc3ncc(Cl)c(C)c3Cl)ncnc2s1
The “growth rescue (activation)” value of the first is lower: 6.4% for the first, 29.1% for the second.

First: CCOc1cc(/C=N/n2cnnc2)c(Br)cc1O
Second: CCOc1c(Br)cc(/C=C2\C(=O)N(CCC#N)N=C2C)cc1OC
The “growth rescue (activation)” value of the first is lower: -10.2% for the first, -3.23% for the second.

Compared with O=S(=O)(c1ccc(Br)cc1)c1nnn2c1nc(N1CCOCC1)c1sccc12, Cc1ccc(S(=O)(=O)c2nc(-c3cccs3)oc2N2CCCCC2)cc1 is higher in “growth rescue (activation)” value: 3.38% for the first, 12.1% for the second.

First: CCCCN(CC)CCCNC(=O)c1nn(C)c2c1CS(=O)(=O)c1ccccc1-2
Second: CCCCCn1c(=O)[nH]c2cc(C(=O)NCCN(C)CCCC)ccc2c1=O
The “growth rescue (activation)” value of the first is lower: 1.93% for the first, 20.9% for the second.

Going from COc1ccc(CN2CCOC2=O)cc1OC to CCOc1ccc(CNC(=O)C2CCN(c3nnc(-n4cccc4CNc4ccc(C)cc4)s3)CC2)cc1OC, the “growth rescue (activation)” value rises from 5.01% to 9.74%.

First: COc1ccc([N+](=O)[O-])cc1NC(=O)COC(=O)/C=C/c1ccco1
Second: CCN(c1ccc(Cl)cc1)S(=O)(=O)c1nnc(NC(=O)c2ccco2)s1
The “growth rescue (activation)” value of the first is higher: 9.61% for the first, 7.64% for the second.

First: CCCn1c2ccccc2c2cnn(CC(=O)N(CC)c3cc(C)ccc3C)c(=O)c21
Second: CCCn1c2ccccc2c2cnn(CC(=O)NCCCOC(C)C)c(=O)c21
The “growth rescue (activation)” value of the first is lower: -19.8% for the first, 15.2% for the second.

Compared with COc1ccc(N2CCN(c3cc(C)nc4nncn34)CC2)cc1, CCOc1ccc(N2CC(c3nc4ccccc4n3CCOc3ccc(OC)cc3)CC2=O)cc1 (stereo not given) is higher in “growth rescue (activation)” value: 4.9% for the first, 13.9% for the second.

First: Cc1ccccc1NC(=O)Cn1cc(C(=O)c2cccs2)c2ccccc21
Second: CCN(CCCNC(=O)c1cc2c(=O)n(CC)c3ccccc3c2s1)Cc1ccccc1
The “growth rescue (activation)” value of the first is higher: 11.7% for the first, 2.18% for the second.

Going from O=C(O)C1CC(=O)N(Cc2cccnc2)C1 (stereo not given) to O=C(c1cccc(Cl)c1)N1CCN(CCc2ccncc2)CC1, the “growth rescue (activation)” value rises from -14.9% to -9.8%.

First: CCc1cnc2c(c1SCC(=O)N1CCC(C)CC1)c(=O)n(C)c(=O)n2C
Second: Cc1oc2ncnc(N3CCOCC3)c2c1C(=O)NCCc1ccccc1
The “growth rescue (activation)” value of the first is lower: 11.7% for the first, 20.6% for the second.

First: CCCc1cc(-c2n[nH]c(=S)n2CC)c2ccccc2n1
Second: NS(=O)(=O)c1ccc(CCNC(=O)CCCCCn2c(=O)[nH]c3ccccc3c2=O)cc1
The “growth rescue (activation)” value of the first is lower: 6.52% for the first, 10.1% for the second.

Going from CCc1ccc(NC(=O)c2cc(S(=O)(=O)NC3CCCCCC3)ccc2F)cc1 to O=C(Nc1ccc(S(=O)(=O)Nc2ncccn2)cc1)C12CC3CC(CC(C3)C1)C2, the “growth rescue (activation)” value falls from 19.2% to -29.9%.

First: O=C(Nc1c2c(nn1-c1ccc(F)cc1)CS(=O)C2)C12CC3CC(CC(C3)C1)C2 (stereo not given)
Second: CN(C)c1ccc(C(CNS(=O)(=O)c2cc(F)ccc2F)N2CCOCC2)cc1 (stereo not given)
The “growth rescue (activation)” value of the first is higher: 11.8% for the first, -9.72% for the second.

In the case of COC(=O)N/N=C/c1ccc(-c2ccc(Cl)c(Cl)c2)o1, the Potency is reported as 12.6 µM (active).
For CSc1cccc(NC(=O)CSc2ccccc2)c1, the Potency was 14.1 µM (active).
In the case of COc1cccc(N2C(=O)CC(N3CCc4ccccc4C3)C2=O)c1 (stereo not given), the Potency is reported as 17.8 µM (active).
For CCc1noc(C)c1C(=O)Nc1nc(-c2ccccc2)cs1, the Potency was 11.2 µM (active).
In the case of CC1CCN(c2oc(-c3ccccc3F)nc2C#N)CC1, the Potency is reported as 15.8 µM (active).
For Cc1cc(-c2cccs2)nc(-n2cccc2)n1, the Potency was 12.6 µM (active).
In the case of CC(=O)OCC1(O)CC23CCC4c5ccoc5CCC4(C)C2CCC1C3 (stereo not given), the Potency is reported as 17.8 µM (active).
With C[C@@H]1NS(=O)(=O)c2cc(Cl)ccc2O[C@@H]1c1ccccc1 the Potency was 17.8 µM (active).
In the case of CCc1ccc(Nc2n[n+](-c3ccccc3)c(-c3cccc(Cl)c3Cl)s2)cc1, the Potency is reported as 35.5 µM (active).
For COc1ccc(C)cc1Nc1n[n+](-c2ccccc2)c(-c2cccc(Cl)c2Cl)s1, the Potency was 35.5 µM (active).
With CCc1cc2c(NC3CCCC3)ncnc2s1 the Potency was 12.6 µM (active).
In the case of CCOc1cc(/C=N/O)cc(Br)c1OC, the Potency is reported as 11.2 µM (active).
For COc1ccc(Cn2c(=O)sc3ccccc32)cc1OC, the Potency was 11.2 µM (active).
With COc1cc(NC(=O)c2cc([N+](=O)[O-])ccc2Br)ccc1NC(=O)c1ccco1 the Potency was 10 µM (active).
With CCCn1c2ccccc2c2cnn(CC(=O)N(C)c3ccccc3CC)c(=O)c21 the Potency was 28.2 µM (active).
In the case of CCCCCCCCCCCCN1C(=O)CSC1c1cccnc1 (stereo not given), the Potency is reported as 20 µM (active).
For Clc1ccc(Nc2nc(-c3cccs3)cs2)nc1, the Potency was 8.91 µM (active).
With Cc1cc(-c2n[nH]c(=S)n2/N=C/C(Br)=C/c2ccccc2)n[nH]1 the Potency was 35.5 µM (active).
For C#Cc1cc(N2CCN(C(=O)c3ccoc3)CC2)n2nc(-c3cccc(Cl)c3)cc2n1, the Potency was 22.4 µM (active).
For CN(C(=O)c1cc2c(=O)n3ccccc3nc2s1)C1CCCCC1, the Potency was 14.1 µM (active).
With CCOCCCNC(=O)c1cc2c(=O)n3ccccc3nc2s1 the Potency was “inactive”.
In the case of COC(=O)c1ccc(NC(=O)C23CC4CC(C2)CC(n2cnc(Cl)n2)(C4)C3)cc1, the Potency is reported as 25.1 µM (active).

Compared with COc1ccc(CNC(=O)C2=Cc3cccc(OC)c3OC2)cc1OC, CCOc1ccc(OCC)c(NC(=O)c2cc(C)nc3c2c(C)nn3-c2cccc(Cl)c2C)c1 is higher in growth rescue (activation): 0% [at 9.22 µM] for the first, 19.8% [at 9.22 µM] for the second.
